# Data reported in the supplement of paper PMC6411743.
# ± gives the standard deviation of the averaged measurements. Of roughly 5,400 targets only a part is listed; those with the largest changes were picked by preference.
# Compound: Nc1nc2c(ncn2[C@@H]2O[C@H](COP(=O)(O)OP(=O)(O)OP(=O)(O)O)[C@@H](O)[C@H]2O)c(=O)[nH]1 [guanosine triphosphate]
# Assay: NP40-soluble protein abundance relative to vehicle (solubility fold change) (ratio); higher = more soluble protein in presence of GTP
# In short: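 Crude Jurkat lysate, prepared by Dounce homogenisation, was exposed to eight concentrations from 0.1 to 10 mM for 10 min at room temperature and then 3 min at 37 °C. Solubilisation used 0.8% NP40 with benzonase for 60 min at 4 °C, followed by ultracentrifugation and TMT labelling of the supernatant for LC-MS/MS. After vsn normalisation of intensities, each value is the fold change against the detergent-processed vehicle within each replicate, across three independent experiments.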
# Chain of UniProt P04179 (P04179 whole entry, one chain of several): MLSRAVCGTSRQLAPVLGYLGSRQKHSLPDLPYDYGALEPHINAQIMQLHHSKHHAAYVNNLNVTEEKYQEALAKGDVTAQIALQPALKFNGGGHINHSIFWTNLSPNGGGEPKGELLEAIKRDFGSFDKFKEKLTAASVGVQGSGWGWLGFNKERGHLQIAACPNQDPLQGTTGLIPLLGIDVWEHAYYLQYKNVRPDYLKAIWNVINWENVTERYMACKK
# Chain of UniProt Q14202 (Q14202 whole entry, one chain of several): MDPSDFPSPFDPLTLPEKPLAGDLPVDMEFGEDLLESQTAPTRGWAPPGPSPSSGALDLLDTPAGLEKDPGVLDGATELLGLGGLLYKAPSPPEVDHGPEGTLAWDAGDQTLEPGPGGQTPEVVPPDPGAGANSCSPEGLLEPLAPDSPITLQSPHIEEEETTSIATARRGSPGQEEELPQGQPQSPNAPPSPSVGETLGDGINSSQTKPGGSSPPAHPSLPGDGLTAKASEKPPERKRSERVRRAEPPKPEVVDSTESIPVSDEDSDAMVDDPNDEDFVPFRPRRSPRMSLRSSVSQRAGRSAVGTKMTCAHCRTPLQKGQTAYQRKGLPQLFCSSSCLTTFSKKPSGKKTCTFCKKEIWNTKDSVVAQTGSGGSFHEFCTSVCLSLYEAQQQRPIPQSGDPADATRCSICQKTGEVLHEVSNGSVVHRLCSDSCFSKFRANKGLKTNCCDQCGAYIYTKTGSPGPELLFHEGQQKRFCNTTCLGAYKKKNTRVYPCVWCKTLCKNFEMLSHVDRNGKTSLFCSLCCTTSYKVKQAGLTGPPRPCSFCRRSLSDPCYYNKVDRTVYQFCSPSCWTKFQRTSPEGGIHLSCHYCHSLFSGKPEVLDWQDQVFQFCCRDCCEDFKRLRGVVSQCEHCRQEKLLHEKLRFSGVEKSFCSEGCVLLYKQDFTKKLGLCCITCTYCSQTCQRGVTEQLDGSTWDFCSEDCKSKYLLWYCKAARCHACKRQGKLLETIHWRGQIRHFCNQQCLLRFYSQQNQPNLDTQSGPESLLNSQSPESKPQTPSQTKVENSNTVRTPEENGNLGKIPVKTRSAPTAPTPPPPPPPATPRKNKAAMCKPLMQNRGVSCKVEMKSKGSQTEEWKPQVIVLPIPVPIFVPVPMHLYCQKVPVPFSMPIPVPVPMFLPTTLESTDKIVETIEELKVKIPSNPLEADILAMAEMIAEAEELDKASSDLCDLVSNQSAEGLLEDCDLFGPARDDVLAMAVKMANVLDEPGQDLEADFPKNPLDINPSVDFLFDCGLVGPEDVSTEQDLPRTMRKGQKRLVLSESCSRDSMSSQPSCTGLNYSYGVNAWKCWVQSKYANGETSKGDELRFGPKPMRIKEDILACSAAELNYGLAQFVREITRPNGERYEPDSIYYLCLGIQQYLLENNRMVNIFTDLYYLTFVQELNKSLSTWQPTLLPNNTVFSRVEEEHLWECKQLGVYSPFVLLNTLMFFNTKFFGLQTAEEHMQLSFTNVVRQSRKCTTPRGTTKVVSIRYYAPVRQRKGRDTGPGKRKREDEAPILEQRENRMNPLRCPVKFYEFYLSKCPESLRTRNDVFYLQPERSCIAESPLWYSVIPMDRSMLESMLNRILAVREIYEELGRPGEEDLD
# Chain of UniProt Q9UGP4 (Q9UGP4 whole entry, one chain of several): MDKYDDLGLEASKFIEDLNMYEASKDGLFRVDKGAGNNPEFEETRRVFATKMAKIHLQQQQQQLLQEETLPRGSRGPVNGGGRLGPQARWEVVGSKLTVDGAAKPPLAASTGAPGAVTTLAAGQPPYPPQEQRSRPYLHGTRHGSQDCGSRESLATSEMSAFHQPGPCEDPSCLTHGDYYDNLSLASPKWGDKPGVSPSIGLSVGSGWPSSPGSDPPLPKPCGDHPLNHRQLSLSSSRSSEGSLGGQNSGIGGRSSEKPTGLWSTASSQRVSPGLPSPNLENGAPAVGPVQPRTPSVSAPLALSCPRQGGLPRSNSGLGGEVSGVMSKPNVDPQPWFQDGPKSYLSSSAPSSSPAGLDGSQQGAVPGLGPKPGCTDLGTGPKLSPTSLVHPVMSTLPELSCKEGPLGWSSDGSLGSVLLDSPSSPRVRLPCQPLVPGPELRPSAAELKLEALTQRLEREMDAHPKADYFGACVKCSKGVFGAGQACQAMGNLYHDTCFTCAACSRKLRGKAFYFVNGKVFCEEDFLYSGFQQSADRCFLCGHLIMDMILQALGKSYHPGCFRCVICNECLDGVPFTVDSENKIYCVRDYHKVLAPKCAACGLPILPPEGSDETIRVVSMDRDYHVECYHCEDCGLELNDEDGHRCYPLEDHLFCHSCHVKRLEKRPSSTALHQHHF
# Chain of UniProt Q96FV9 (Q96FV9 whole entry, one chain of several): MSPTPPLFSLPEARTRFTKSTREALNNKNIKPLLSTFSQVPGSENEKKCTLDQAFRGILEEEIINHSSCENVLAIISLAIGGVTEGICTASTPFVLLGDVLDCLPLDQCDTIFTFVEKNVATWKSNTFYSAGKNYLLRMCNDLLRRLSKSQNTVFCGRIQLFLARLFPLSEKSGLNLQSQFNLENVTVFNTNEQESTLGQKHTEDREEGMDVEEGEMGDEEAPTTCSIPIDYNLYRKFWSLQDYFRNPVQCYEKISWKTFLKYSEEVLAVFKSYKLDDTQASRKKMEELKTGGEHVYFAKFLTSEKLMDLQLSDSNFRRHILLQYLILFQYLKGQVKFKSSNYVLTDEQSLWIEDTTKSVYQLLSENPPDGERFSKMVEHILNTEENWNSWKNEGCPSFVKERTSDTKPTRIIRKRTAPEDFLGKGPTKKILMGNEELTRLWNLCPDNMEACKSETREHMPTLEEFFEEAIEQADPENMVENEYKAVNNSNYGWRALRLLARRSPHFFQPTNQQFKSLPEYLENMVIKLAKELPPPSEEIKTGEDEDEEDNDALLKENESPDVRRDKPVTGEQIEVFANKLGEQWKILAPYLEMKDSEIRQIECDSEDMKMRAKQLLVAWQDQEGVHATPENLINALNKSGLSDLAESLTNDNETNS
# Chain of UniProt Q16851 (Q16851 whole entry, one chain of several): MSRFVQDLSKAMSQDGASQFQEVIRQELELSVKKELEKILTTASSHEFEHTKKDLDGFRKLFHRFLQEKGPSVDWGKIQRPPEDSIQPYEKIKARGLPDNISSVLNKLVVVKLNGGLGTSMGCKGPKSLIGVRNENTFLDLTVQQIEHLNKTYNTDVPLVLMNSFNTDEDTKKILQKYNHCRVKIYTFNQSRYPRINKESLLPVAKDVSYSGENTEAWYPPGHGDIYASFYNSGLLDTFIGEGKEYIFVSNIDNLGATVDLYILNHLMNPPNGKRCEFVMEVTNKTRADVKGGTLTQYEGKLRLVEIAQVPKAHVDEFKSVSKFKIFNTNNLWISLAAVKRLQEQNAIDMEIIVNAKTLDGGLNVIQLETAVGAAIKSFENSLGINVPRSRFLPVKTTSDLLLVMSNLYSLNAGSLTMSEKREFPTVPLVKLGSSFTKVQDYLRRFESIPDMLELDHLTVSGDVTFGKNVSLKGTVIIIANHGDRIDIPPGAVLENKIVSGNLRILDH
# Chain of UniProt P09884 (P09884 whole entry, one chain of several): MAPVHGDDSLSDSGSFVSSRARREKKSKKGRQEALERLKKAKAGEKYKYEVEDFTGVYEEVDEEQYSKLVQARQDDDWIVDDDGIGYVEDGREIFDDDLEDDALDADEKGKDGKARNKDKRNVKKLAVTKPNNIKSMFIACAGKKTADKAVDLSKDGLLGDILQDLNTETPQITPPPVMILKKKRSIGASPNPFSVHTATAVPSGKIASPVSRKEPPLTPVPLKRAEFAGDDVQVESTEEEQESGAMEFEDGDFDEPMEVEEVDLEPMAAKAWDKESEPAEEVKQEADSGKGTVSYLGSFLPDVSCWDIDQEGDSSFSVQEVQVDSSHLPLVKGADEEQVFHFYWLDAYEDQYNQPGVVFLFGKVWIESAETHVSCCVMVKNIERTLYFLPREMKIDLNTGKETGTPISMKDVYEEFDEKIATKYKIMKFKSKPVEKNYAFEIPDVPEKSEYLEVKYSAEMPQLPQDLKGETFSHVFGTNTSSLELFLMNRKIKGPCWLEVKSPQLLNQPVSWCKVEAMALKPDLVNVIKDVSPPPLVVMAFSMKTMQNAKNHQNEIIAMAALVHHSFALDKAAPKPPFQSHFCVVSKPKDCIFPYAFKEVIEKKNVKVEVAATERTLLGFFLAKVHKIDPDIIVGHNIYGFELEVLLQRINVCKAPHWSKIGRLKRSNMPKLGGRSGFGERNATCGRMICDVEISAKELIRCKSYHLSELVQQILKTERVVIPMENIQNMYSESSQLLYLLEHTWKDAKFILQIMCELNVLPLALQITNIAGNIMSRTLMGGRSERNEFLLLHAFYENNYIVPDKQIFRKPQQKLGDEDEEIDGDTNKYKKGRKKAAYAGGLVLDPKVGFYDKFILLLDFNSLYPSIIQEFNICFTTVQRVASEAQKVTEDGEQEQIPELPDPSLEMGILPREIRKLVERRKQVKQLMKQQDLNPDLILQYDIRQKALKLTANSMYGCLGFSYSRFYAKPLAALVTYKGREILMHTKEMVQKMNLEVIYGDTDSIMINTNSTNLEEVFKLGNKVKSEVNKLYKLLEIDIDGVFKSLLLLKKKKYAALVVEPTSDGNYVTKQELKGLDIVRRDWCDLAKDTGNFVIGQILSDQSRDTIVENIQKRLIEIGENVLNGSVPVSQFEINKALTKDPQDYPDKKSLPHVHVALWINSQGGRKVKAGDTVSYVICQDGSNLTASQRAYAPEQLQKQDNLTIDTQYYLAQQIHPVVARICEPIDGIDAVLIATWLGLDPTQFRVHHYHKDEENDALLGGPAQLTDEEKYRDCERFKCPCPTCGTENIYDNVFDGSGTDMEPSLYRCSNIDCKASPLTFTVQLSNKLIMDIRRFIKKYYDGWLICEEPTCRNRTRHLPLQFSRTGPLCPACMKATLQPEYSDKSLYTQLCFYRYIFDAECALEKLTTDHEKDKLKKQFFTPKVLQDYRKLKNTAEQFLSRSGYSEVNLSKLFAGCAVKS
Target,NP40-soluble protein abundance (concentration: 0.1mM),NP40-soluble protein abundance (concentration: 0.5mM),NP40-soluble protein abundance (concentration: 1mM),NP40-soluble protein abundance (concentration: 2mM),NP40-soluble protein abundance (concentration: 4mM),NP40-soluble protein abundance (concentration: 6mM),NP40-soluble protein abundance (concentration: 8mM),NP40-soluble protein abundance (concentration: 10mM)
A0A0R4J2F3|Q9Y2S0|Q9Y2S0-2 (UniProt Q9Y2S0),1.01 ± 0.075,0.925 ± 0.056,1.11 ± 0.2,1.16 ± 0.14,1.2 ± 0.17,1.17 ± 0.12,1.15 ± 0.21,1.24 ± 0.28
A0A0U1RRH6|O94880|O94880-2 (UniProt O94880),1.05 ± 0.095,1.07 ± 0.14,1.15 ± 0.12,1.16 ± 0.065,1.34 ± 0.12,1.46 ± 0.096,1.65 ± 0.25,1.78 ± 0.25
E9PDF6|O43795|O43795-2 (UniProt O43795),1.44 ± 0.25,2.35 ± 0.38,2.32 ± 0.37,2.41 ± 0.43,2.4 ± 0.41,2.37 ± 0.38,2.33 ± 0.3,2.21 ± 0.26
A0A087WU64|A6NMQ1|P09884 (UniProt P09884),1.06 ± 0.025,1.07 ± 0.035,1.01 ± 0.047,1.02 ± 0.057,1.01 ± 0.033,0.994 ± 0.028,1.01 ± 0.051,0.973 ± 0.029
D6RAN8|H7C5U8|Q9P0M9 (UniProt Q9P0M9),1.09 ± 0.38,1.2 ± 0.5,1.53 ± 0.78,1.81 ± 0.82,1.91 ± 0.83,1.72 ± 0.79,1.64 ± 0.79,1.58 ± 0.84
A6NHB5|A6NHN7|Q14202|Q14202-2 (UniProt Q14202),1.08 ± 0.056,1.12 ± 0.075,1.18 ± 0.092,1.31 ± 0.14,1.37 ± 0.16,1.4 ± 0.15,1.46 ± 0.15,1.42 ± 0.16
A0A0C4DFU2|P04179|P04179-4 (UniProt P04179),0.85 ± 0.056,0.843 ± 0.071,0.851 ± 0.071,0.839 ± 0.043,0.814 ± 0.045,0.823 ± 0.052,0.734 ± 0.073,0.776 ± 0.07
C9JWG0|Q16851-2 (UniProt Q16851),1.04 ± 0.03,1.04 ± 0.052,1 ± 0.046,1.01 ± 0.071,1.01 ± 0.042,1.01 ± 0.067,0.998 ± 0.057,0.983 ± 0.065
UniProt A5PLN9|A5PLN9-2|A5PLN9-4|A5PLN9-5,1.02 ± 0.078,1.04 ± 0.052,0.99 ± 0.041,0.954 ± 0.05,0.969 ± 0.073,0.951 ± 0.041,0.965 ± 0.014,0.904 ± 0.014
A6NJD9|A8MVT4|A8MYK1|Q16540 (UniProt Q16540),1.06 ± 0.1,1.11 ± 0.23,1.28 ± 0.22,1.29 ± 0.31,1.36 ± 0.41,1.14 ± 0.35,1.19 ± 0.32,1.2 ± 0.37
A0A087WWS1|Q96FV9 (UniProt Q96FV9),1.1 ± 0.016,1.24 ± 0.086,1.41 ± 0.19,1.76 ± 0.41,2.08 ± 0.62,2.26 ± 0.76,2.37 ± 0.83,2.4 ± 0.91
E7EN86|P52747|P52747-2|P52747-3 (UniProt P52747),1.06 ± 0.038,1.03 ± 0.024,0.988 ± 0.058,0.94 ± 0.013,0.988 ± 0.076,0.939 ± 0.055,1.03 ± 0.013,1.02 ± 0.045
A0A0U1RR32|A0A0U1RRH7|P04908|P0C0S8|P20671|Q6FI13|Q7L7L0|Q93077|Q96KK5|Q99878 (UniProt Q99878+Q7L7L0+Q6FI13+Q93077+P20671+P0C0S8+Q96KK5+P04908),1.01 ± 0.11,0.7204 ± 0.0051,1.26 ± 0.37,1.24 ± 0.024,1.76 ± 0.48,1.92 ± 0.49,1.4 ± 0.53,2.39 ± 1.2
A0A0A0MRF6|Q99996|Q99996-2|Q99996-3|Q99996-5|Q99996-6 (UniProt Q99996),1.03 ± 0.014,1.05 ± 0.017,1.08 ± 0.049,1.1 ± 0.056,1.15 ± 0.09,1.14 ± 0.095,1.18 ± 0.14,1.12 ± 0.13
C9JRJ5|Q9UGP4 (UniProt Q9UGP4),1.01 ± 0.054,1 ± 0.021,1 ± 0.043,0.955 ± 0.025,0.963 ± 0.031,0.962 ± 0.021,1.01 ± 0.038,0.965 ± 0.034
A0A087X1E4|P53365|P53365-3 (UniProt P53365),0.956 ± 0.05,0.853 ± 0.057,0.972 ± 0.052,0.963 ± 0.08,0.913 ± 0.088,0.906 ± 0.1,0.861 ± 0.14,0.889 ± 0.068
H0YL22|Q9Y375 (UniProt Q9Y375),0.979 ± 0.059,1.05 ± 0.082,0.936 ± 0.088,0.969 ± 0.071,0.922 ± 0.036,0.924 ± 0.065,0.921 ± 0.071,0.943 ± 0.059
